Experimental data published in PubChem BioAssay (NCATS).
Records with an inconclusive call do not appear. The source made the active and inactive calls. Unless noted, calls come from the whole dose curve; as a rule, active = well fitted curve in the direction sought with a large enough effect; inconclusive = small, poorly fitted or top-dose-only effect, or another doubt; inactive = no such curve, though single readings can be large; an effect the other way counts as inactive or inconclusive.

Columns and labels:
[1] = target: Lysosomal acid glucosylceramidase (Homo sapiens) (UniProt P04062); assay: Glucocerebrosidase-p2 (AID 348; in the data active = potency below about 10 µM; note: potency is the fitted concentration of half-maximal effect); conditions: purified GBA, blue fluorogenic substrate, 40 min
Lysosomal acid glucosylceramidase (Homo sapiens), sequence (P04062 whole entry, looked up): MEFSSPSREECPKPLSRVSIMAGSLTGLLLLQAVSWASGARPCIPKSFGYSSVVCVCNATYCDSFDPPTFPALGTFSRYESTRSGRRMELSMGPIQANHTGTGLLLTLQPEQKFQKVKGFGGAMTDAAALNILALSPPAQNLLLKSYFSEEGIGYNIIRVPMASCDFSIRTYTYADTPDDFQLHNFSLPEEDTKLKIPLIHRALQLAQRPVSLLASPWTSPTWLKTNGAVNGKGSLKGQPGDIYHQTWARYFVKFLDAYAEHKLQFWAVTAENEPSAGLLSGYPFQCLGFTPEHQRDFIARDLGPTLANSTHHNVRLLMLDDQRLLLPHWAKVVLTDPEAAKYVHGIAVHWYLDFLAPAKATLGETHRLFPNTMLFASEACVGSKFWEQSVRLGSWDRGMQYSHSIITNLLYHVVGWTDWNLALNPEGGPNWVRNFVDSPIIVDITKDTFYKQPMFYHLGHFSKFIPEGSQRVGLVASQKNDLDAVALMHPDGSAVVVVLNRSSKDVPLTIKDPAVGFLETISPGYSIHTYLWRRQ
How it was run: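 Normal human glucocerebrosidase (0.2 nM) with blue fluorogenic substrate (80 uM final) in citrate/phosphate pH 5.9 with 10mM sodium taurocholate, 0.01% tween-20; 40 min RT, NaOH/glycine stop; fluorescence Ex 365/Em 440; AC50 from a titration from 0.6 nM upwards.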

[2] = AP1 Signaling Pathway (AID 357; active = well fitted curve in either direction with a large enough effect, not every such curve was filed as active;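 note: ME-180 reporter cells stimulated with EGF at its EC50 level; % is set by controls: 0 for no effect and ±100 for the full control effect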); conditions: ME-180 AP-1-bla reporter, EGF-induced, beta-lactamase ratio, 5 h; at 7.69 µM (top of the series) unless noted
How it was run: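 A ratiometric CCF4 readout (405 nm excitation; 460 and 530 nm emission) quantified AP-1-driven beta-lactamase in ME-180 cells after 5 h with compound and EC50 EGF; AC50 values were derived for activators and inhibitors.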

[3] = target: Cytochrome P450 1A2 (Homo sapiens) (UniProt P05177); assay: p450-cyp1a2 (AID 410; calls by dose curve; note: potency is the fitted concentration of half-maximal effect;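 for activity change, negative = inhibition: -100% = full effect of reference inhibitor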); conditions: recombinant CYP1A2, luciferin-ME demethylation, luminescence; series mostly up to 57 µM
Cytochrome P450 1A2 (Homo sapiens), sequence (P05177 whole entry, looked up): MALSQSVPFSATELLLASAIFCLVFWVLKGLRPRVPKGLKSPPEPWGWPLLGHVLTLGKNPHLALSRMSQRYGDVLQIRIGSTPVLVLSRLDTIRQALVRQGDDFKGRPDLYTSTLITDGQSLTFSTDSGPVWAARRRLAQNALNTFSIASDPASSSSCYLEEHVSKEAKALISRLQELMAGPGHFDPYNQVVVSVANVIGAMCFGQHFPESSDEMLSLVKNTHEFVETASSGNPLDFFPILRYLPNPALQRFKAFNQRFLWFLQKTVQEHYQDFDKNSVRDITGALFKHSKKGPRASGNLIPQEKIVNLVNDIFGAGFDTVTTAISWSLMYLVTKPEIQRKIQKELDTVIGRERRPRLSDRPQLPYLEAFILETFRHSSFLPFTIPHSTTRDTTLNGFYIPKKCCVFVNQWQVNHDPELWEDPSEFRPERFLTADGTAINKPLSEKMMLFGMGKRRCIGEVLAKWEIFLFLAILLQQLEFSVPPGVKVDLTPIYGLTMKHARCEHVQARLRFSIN
How it was run: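 O-Demethylation of luciferin 6' methyl ether by human CYP1A2 is monitored as luciferase luminescence. Substrate sits at Km (100uM); enzyme is 20nM. Values are scaled to 57 uM furafylline as maximal inhibition.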

[4] = NFAT Signaling Pathway (AID 444; active = well fitted curve in either direction with a large enough effect, not every such curve was filed as active;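 note: carbachol stimulus at about its EC50 of 1 µM final; % is set by controls: 0 for no effect and ±100 for the full control effect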); conditions: Jurkat NFAT-bla M1, carbachol, beta-lactamase ratio, 5 h; at 7.69 µM (top of the series) unless noted
How it was run: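 Read-out: CCF4 FRET ratio (460 nm/530 nm) after 1 h RT dye loading, used for %activity and AC50 from titration series. Cells: Jurkat NFAT-β-lactamase/M1 line, treated with compound plus 1 uM carbachol for 5 h, 37 °C.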

[5] = Stat Signaling Pathway (AID 446; active = well fitted curve in either direction with a large enough effect, not every such curve was filed as active;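 note: ME-180 cervical cancer cells given 40 pM IL-6 alongside compound; SIE-controlled beta-lactamase reporter measured as 460/530 nm FRET emission ratio; % is set by controls: 0 for no effect and ±100 for the full control effect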); conditions: ME-180 (cervical carcinoma) SIE beta-lactamase reporter, IL-6 stimulated, 5 h; at 7.69 µM (top of the series) unless noted
How it was run: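 Normalization used AC90 stimulation (300 pM IL-6) and AC90 inhibition (125 nM pan-JAK inhibitor at 40 pM IL-6). The underlying signal is SIE-driven beta-lactamase in ME-180 cells after 5 h IL-6 exposure with compound.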

[6] = target: Glucocorticoid receptor (Homo sapiens) (UniProt P04150); assay: GR-GFP Redistribution (AID 450;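 active = compounds whose dose series gives a full or clear partial fitted curve of increased nuclear translocation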; note: potency is the fitted concentration of half-maximal effect); conditions: U2OS GR-GFP nuclear translocation, laser cytometry, 2 h
Glucocorticoid receptor (Homo sapiens), sequence (P04150 whole entry, looked up, the tested form may be a part): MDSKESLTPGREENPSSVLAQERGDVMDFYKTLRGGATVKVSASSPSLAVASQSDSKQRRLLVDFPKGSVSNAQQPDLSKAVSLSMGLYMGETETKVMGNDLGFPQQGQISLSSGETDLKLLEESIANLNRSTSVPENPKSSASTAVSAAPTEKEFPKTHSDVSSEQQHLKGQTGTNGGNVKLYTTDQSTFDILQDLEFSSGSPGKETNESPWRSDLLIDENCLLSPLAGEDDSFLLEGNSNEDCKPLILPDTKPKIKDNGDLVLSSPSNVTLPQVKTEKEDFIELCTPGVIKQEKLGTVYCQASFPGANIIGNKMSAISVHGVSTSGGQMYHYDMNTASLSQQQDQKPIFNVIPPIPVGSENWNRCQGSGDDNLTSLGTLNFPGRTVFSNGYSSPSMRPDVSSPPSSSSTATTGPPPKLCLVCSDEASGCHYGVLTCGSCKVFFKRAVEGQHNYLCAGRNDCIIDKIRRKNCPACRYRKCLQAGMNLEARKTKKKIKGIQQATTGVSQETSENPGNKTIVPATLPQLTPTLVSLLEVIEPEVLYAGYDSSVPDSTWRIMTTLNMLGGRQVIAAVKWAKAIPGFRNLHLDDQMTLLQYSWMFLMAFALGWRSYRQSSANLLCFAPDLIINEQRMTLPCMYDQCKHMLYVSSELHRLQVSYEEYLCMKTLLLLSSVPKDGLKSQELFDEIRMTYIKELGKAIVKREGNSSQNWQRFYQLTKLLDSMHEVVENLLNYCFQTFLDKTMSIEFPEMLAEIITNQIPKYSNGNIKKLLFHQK

[7] = target: Glucocorticoid receptor (Homo sapiens) (UniProt P04150); assay: GR-EFC Redistribution (AID 451; calls by dose curve; note: potency is the fitted concentration of half-maximal effect); conditions: CHO-K1 GR-EFC translocation, beta-gal luminescence, 2 h
How it was run: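 Translocation of GR-ED fusion to nuclear EA restores b-gal, read by luminescence after 1 h room-temperature detection. Engineered CHO-K1 biosensor cells, 1,000/well, exposed 2 h at 37 C to titrations up to 46 uM final.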

[8] = target: Mitogen-activated protein kinase 10 (Mus musculus) (UniProt Q61831); assay: JNK3 AlphaScreen Assay (AID 530; active = well fitted curve in either direction with a large enough effect, not every such curve was filed as active;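 note: kinase came from lysate of stimulated human HepG2 cells; signal reports phosphorylation of biotinylated GST-cJun 1-79 at Ser73 with 10 µM ATP; % is set by controls: 0 for no effect and ±100 for the full control effect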); conditions: JNK3 lysate, c-Jun phosphorylation; series mostly up to 57.1 µM
How it was run: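 qHTS titrations with 15 min compound pre-incubation before adding ATP (10 uM final). Read-out: AlphaScreen of Ser73-phosphorylated biotin-GST-cJun using HepG2 lysate JNK3 activated by IL-1β and TNFα.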

[9] = target: Cytochrome P450 3A4 (Homo sapiens) (UniProt P08684); assay: qHTS Assay for Activators of Cytochrome P450 3A4 (AID 885); conditions: recombinant CYP3A4, Luciferin-PPXE luminescence, 60 min; series mostly up to 57.1 µM; note: nearly all actives have a fitted effect of over 65% in size; note: potency is the fitted concentration of half-maximal effect
Cytochrome P450 3A4 (Homo sapiens), sequence (P08684 whole entry, looked up): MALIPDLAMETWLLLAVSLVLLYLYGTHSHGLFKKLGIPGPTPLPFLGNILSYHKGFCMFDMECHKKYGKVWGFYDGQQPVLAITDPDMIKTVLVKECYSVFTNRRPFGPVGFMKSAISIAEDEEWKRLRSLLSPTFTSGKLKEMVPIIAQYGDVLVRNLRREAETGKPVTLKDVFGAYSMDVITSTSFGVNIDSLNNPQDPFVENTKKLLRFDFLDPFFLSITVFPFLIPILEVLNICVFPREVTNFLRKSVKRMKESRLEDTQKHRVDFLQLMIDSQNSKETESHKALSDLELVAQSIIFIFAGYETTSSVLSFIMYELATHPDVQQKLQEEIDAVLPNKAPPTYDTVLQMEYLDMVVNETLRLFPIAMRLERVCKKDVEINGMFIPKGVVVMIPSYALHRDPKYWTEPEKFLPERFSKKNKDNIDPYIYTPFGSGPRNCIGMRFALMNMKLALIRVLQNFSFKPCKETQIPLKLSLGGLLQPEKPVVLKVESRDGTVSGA
How it was run: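 Human CYP3A4 dealkylates Luciferin-PPXE to luciferin, which luciferase detection converts to light. Substrate was at its KM (25uM), buffer 200mM KPO4, reaction 60 min at RT.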

[10] = qHTS Assay for Lipid Storage Modulators (AID 1519; calls by dose curve); conditions: Drosophila S3 cells, BODIPY lipid droplet/cell ratio, laser cytometry, cells loaded with oleic acid; for activity change, negative = inhibition: at 57.5 µM (top of the series)
How it was run: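 Cells seeded at 5,000 per well were treated with compounds over a concentration series and loaded with oleic acid (400 uM, as added). Lipid droplet fluorescence (488 nm excitation, 500-530 nm channel) was read by laser-scanning cytometry and normalized to 20 uM Triacsin C.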

[11] = target: Dual specificity protein kinase CLK4 (Homo sapiens) (UniProt Q9HAZ1); assay: qHTS Assay for Inhibitors of CDC-like Kinase 4 (Kinase-Glo Assay) (AID 1770); conditions: recombinant Clk4, Kinase-Glo ATP depletion luminescence; series mostly up to 66.7 µM; note: nearly all actives have a fitted effect of over 65% in size; note: potency is the fitted concentration of half-maximal effect
Dual specificity protein kinase CLK4 (Homo sapiens), sequence (Q9HAZ1 whole entry, looked up): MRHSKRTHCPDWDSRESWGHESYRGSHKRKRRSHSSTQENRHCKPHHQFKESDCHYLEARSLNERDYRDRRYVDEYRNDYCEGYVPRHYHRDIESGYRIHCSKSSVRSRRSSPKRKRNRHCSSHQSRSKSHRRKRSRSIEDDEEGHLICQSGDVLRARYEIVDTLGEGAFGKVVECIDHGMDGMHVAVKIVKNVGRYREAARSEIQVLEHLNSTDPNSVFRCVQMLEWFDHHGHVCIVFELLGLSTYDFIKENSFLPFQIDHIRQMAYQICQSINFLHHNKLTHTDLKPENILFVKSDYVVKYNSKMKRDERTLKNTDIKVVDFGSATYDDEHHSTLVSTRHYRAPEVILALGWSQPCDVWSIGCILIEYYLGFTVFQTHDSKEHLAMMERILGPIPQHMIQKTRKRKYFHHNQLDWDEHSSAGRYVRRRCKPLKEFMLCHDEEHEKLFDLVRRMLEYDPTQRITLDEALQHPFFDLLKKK
How it was run: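 Inhibition was judged from remaining ATP, measured by Ultra-Glo luciferase bioluminescence after Clk4 (25 nM) had acted on RS peptide at 1 uM ATP for 4.5 hours, room temperature.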

[12] = target: Dual specificity protein kinase CLK4 (Homo sapiens) (UniProt Q9HAZ1); assay: qHTS Assay for Inhibitors of CDC-like Kinase 4 (ADP-Glo Assay) (AID 1771); conditions: recombinant CLK4, ADP-Glo luminescence; series mostly up to 80 µM; note: nearly all actives have a fitted effect of over 70% in size; note: potency is the fitted concentration of half-maximal effect
How it was run: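 Compounds are pin-transferred onto substrate mix (100 uM RS peptide, 1 uM ATP), then 25 nM Clk4 is added. After 1 hr at room temperature, ADP-Glo reagent runs 45 min, detection reagent 30 min, then luminescence is read.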

[13] = target: Dual specificity protein kinase CLK4 (Homo sapiens) (UniProt Q9HAZ1); assay: qHTS Assay for Inhibitors of CDC-like Kinase 4 (ADP-FP Assay) (AID 1795); conditions: Transcreener ADP fluorescence polarization; series mostly up to 50 µM; note: nearly all actives have a fitted effect of over 60% in size; note: potency is the fitted concentration of half-maximal effect
How it was run: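 Inhibition of ADP formation by 6.25 nM Clk4 is measured using 1 uM ATP and 100 uM RS repeat peptide over one hour. Produced ADP displaces a fluorescent tracer from antibody, lowering polarization.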

[14] = target: Ubiquitin carboxyl-terminal hydrolase 1 (Homo sapiens) (UniProt O94782); assay: Inhibitors of USP1/UAF1: Pilot qHTS (AID 504865); conditions: purified USP1/UAF1, Ub-rhodamine cleavage fluorescence; series mostly up to 54.9 µM; note: nearly all actives have a fitted effect of over 35% in size; note: potency is the fitted concentration of half-maximal effect
Ubiquitin carboxyl-terminal hydrolase 1 (Homo sapiens), sequence (O94782 whole entry, looked up): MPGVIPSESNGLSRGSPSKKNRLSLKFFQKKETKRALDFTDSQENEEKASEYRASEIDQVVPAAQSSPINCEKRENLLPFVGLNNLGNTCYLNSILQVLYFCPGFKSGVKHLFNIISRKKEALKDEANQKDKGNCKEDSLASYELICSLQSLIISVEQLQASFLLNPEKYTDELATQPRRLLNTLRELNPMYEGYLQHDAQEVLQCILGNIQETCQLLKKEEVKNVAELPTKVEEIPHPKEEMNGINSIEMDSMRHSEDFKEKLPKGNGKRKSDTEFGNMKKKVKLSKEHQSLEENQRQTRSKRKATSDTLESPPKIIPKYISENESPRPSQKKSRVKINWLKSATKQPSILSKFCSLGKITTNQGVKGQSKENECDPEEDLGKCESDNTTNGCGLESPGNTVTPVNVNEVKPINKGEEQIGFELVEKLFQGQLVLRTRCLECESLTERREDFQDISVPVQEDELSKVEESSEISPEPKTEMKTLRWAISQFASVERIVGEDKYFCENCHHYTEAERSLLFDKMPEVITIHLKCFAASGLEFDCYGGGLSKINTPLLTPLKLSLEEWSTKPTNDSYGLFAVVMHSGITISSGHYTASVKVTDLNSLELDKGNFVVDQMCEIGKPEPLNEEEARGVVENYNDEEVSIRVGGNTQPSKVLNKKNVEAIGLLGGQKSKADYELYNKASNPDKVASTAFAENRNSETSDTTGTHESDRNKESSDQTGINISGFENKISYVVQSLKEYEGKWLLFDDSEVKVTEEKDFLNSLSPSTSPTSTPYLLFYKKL
How it was run: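 Kinetic fluorescence assay: 1nM USP1/UAF1, 15 min compound preincubation, then 150nM Ub-Rho; 480/540 nm.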

[15] = target: 3',5'-cyclic-AMP phosphodiesterase 4B (Homo sapiens) (UniProt Q07343); assay: qHTS Assay for Inhibitors of PDE-IV (AID 607; active = well fitted activation curve with a large enough effect in the main read-out, with a control signal flat, not every such curve was filed as active; note: % of control where 0% means no effect); conditions: HEK293 ACTOne CNG channel cells, membrane potential fluorescence; series mostly up to 22.9 µM
3',5'-cyclic-AMP phosphodiesterase 4B (Homo sapiens), sequence (Q07343 whole entry, looked up): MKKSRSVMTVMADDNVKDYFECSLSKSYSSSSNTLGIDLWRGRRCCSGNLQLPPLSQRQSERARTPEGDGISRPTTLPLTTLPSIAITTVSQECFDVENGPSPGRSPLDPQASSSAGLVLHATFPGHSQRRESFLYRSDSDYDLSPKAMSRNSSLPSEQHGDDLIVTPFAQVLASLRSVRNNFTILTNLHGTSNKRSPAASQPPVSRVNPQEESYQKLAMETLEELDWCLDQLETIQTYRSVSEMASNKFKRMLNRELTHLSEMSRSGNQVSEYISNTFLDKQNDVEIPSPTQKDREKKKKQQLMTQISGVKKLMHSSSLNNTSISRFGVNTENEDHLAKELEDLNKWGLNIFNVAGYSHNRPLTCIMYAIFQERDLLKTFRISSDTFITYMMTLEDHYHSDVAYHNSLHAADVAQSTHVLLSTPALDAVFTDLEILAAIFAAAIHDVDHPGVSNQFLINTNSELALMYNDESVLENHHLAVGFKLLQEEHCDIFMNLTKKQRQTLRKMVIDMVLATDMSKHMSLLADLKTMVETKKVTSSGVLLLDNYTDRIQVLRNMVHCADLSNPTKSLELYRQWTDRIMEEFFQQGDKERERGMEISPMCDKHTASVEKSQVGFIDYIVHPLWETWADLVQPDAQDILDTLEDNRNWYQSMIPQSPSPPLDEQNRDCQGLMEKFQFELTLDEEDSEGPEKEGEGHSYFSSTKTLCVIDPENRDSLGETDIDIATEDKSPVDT
How it was run: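 HEK293 ACTOne cells with CNG channel (1000/well), endogenous PDE4; membrane potential dye, compounds up to 22.9 uM final. Fluorescence Ex 535/Em 590; RO 20-1724 (100 uM final) as reference.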

[16] = target: Cytochrome P450 3A4 (Homo sapiens) (UniProt P08684); assay: qHTS Assay for Inhibitors and Substrates of Cytochrome P450 3A4 (AID 884); conditions: recombinant CYP3A4, Luciferin-PPXE luminescence; series mostly up to 57.1 µM; note: nearly all actives have a fitted effect of over 50% in size; note: potency is the fitted concentration of half-maximal effect
How it was run: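 Luminescent readout of luciferin produced by CYP3A4 (20 nM) dealkylation of Luciferin-PPXE, 25 uM (its KM). NADPH-driven reaction ran 60 min at RT after 10 min compound preincubation; data scaled to 57 uM ketoconazole as 100% inhibition.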

[17] = measured here: cell count channel max response
[18] = measured here: lipid channel max response

CN(C)C(=O)c1ccc(-c2ccc3ncnc(NCc4cccs4)c3c2)cc1
12.3%: max response [10, 18]
active: Potency [3] 15.8 µM | Potency [11] 12.6 µM | Potency [12] 7.08 µM | Potency [13] 14.1 µM
inactive: Potency [1] > 11.4 µM | activity change, negative = inhibition [2] -29.4% | activity change, negative = inhibition [4] 17.3% | activity, negative = inhibition [5] -7.67% | Potency [6] > 46 µM | Potency [7] > 46 µM | Potency [8] | Potency [9] | activity change, negative = inhibition [10] 6.27% | Potency [14]
5.7%: max response [10, 17]

COc1ccccc1-c1nccc(Nc2ccc(F)cc2)n1
9.46%: max response [10, 17]
12.9%: max response [10, 18]
inactive: Potency [1] > 11.4 µM | activity change, negative = inhibition [2] 6.43% | activity change, negative = inhibition [4] 10.2% | activity, negative = inhibition [5] -4% | Potency [6] > 46 µM | activity change, negative = inhibition [10] 4.58% | Potency [11] | Potency [12] | Potency [13]

CN1CCN(c2ncc3nc(-c4cc(F)cc(F)c4)c(=O)n(CCC#N)c3n2)CC1
26.1%: max response [10, 18]
25.2%: max response [10, 17]
active: Potency [3] 15.8 µM
inactive: Potency [1] > 11.4 µM | Potency [6] > 9.22 µM | Potency [7] > 46 µM | Potency [8] | Potency [15] | Potency [9] | activity change, negative = inhibition [10] 1.36% | Potency [11] | Potency [12] | Potency [13] | Potency [14]

COc1cccc(Cn2c(=O)c(-c3ccccc3)nc3cnc(N4CCN(C)CC4)nc32)c1
inactive: Potency [1] > 11.4 µM | Potency [3] | Potency [6] > 9.22 µM | Potency [15] | Potency [9] | activity change, negative = inhibition [10] -6.14% | Potency [11] | Potency [12] | Potency [13] | Potency [14]
6.94%: max response [10, 17]
-0.577%: max response [10, 18]

Cc1ccccc1-c1nc(N2CCOCC2)c2ccccc2n1
31.7%: max response [10, 17]
active: Potency [3] 2 µM | Potency [11] 15.8 µM | Potency [12] 15.8 µM | Potency [13] 12.6 µM | Potency [14] 28.2 µM
inactive: Potency [1] > 11.4 µM | activity change, negative = inhibition [2] 4.71% | activity change, negative = inhibition [4] -2.19% | activity, negative = inhibition [5] 4.23% | Potency [6] > 46 µM | Potency [7] > 46 µM | Potency [8] | Potency [9] | activity change, negative = inhibition [10] 6.43%
38.9%: max response [10, 18]

Cc1noc(C)c1-c1cncnc1N1CCN(C)CC1
15.1%: max response [10, 17]
9.71%: max response [10, 18]
inactive: Potency [1] > 11.4 µM | activity change, negative = inhibition [2] 1.14% | Potency [3] | activity change, negative = inhibition [4] -0.298% | activity, negative = inhibition [5] 24.7% | Potency [6] > 46 µM | Potency [7] > 46 µM | Potency [8] | Potency [15] | Potency [9] | activity change, negative = inhibition [10] -1.64% | Potency [11] | Potency [12] | Potency [13] | Potency [14]

COc1ccccc1CNc1ncnc2ccc(-c3ccccc3OC)cc12
inactive: Potency [1] > 11.4 µM | activity change, negative = inhibition [2] -19.9% | Potency [6] > 46 µM | Potency [7] > 46 µM | Potency [8] | Potency [9] | activity change, negative = inhibition [10] -20% | Potency [14]
active: Potency [3] 1 µM | Potency [16] 6.31 µM | Potency [11] 4.47 µM | Potency [12] 4.47 µM | Potency [13] 1.58 µM
-10.4%: max response [10, 17]
-24.8%: max response [10, 18]

COc1ccccc1-c1ccc2ncnc(NC3CC3)c2c1
-20.8%: max response [10, 17]
-29.7%: max response [10, 18]
active: Potency [11] 11.2 µM | Potency [12] 14.1 µM | Potency [13] 12.6 µM
inactive: Potency [1] > 11.4 µM | activity change, negative = inhibition [2] -1.03% | activity change, negative = inhibition [4] -1.81% | activity, negative = inhibition [5] -18.1% | Potency [6] > 46 µM | Potency [7] > 46 µM | Potency [8] | activity change, negative = inhibition [10] -9.29% | Potency [14]

CN1CCN(c2ncc3ncc(=O)n(Cc4ccc(F)cc4)c3n2)CC1
inactive: Potency [1] > 11.4 µM | activity change, negative = inhibition [2] -13.9% | activity change, negative = inhibition [4] -8.56% | activity, negative = inhibition [5] -18.8% | Potency [6] > 9.22 µM | Potency [7] > 46 µM | Potency [8] | Potency [15] | Potency [9] | activity change, negative = inhibition [10] 2.71% | Potency [11] | Potency [12] | Potency [13] | Potency [14]
5.89%: max response [10, 17]
7.12%: max response [10, 18]
active: Potency [3] 25.1 µM

CN1CCN(c2ncnc3ccc(-c4ccoc4)cc23)CC1
active: Potency [11] 0.631 µM | Potency [12] 0.794 µM | Potency [13] 0.447 µM
2.82%: max response [10, 18]
inactive: Potency [1] > 11.4 µM | activity change, negative = inhibition [2] -22.9% | activity change, negative = inhibition [4] -23.1% | activity, negative = inhibition [5] -0.925% | Potency [6] > 46 µM | Potency [7] > 46 µM | Potency [8] | activity change, negative = inhibition [10] 2.55% | Potency [14]
12.5%: max response [10, 17]

COc1cccc(Cn2c(=O)c(-c3ccc(F)cc3)nc3cnc(N4CCNCC4)nc32)c1
2.95%: max response [10, 17]
inactive: Potency [1] > 11.4 µM | Potency [6] > 9.22 µM | Potency [7] > 46 µM | Potency [15] | Potency [9] | activity change, negative = inhibition [10] -5.11% | Potency [11] | Potency [12] | Potency [13]
active: Potency [3] 25.1 µM
0.893%: max response [10, 18]

CN1CCN(c2ncc3nc(-c4ccc(Cl)cc4)c(=O)n(Cc4ccc(F)cc4)c3n2)CC1
active: Potency [3] 31.6 µM | Potency [9] 15.8 µM
10.5%: max response [10, 18]
15.9%: max response [10, 17]
inactive: Potency [1] > 11.4 µM | Potency [6] > 9.22 µM | Potency [7] > 46 µM | Potency [15] | Potency [16] | activity change, negative = inhibition [10] -1.37% | Potency [11] | Potency [12] | Potency [13] | Potency [14]
